Reference: PubChem BioAssay AID1508622 (National Center for Advancing Translational Sciences (NCATS), 2021)
Activity calls are given as the source filed them. Where a call stands in place of a potency, no number is given. The call rests on the fitted dose curve; in most records, active means well fitted activation curve with a large enough effect; inconclusive means small, poorly fitted or top-dose-only effect; inactive means no such curve, though single readings can be large or run the other way.
Potency means the concentration at half of the fitted maximal effect.

Assay: Confirmatory qHTS for Identification of Small Molecule Activators of Huntingtin-Antisense Promoter Activity
Conditions: HEK293 HTT-AS promoter firefly luciferase reporter, 24 h; series mostly up to 57.5 µM
In short: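 2,500 luciferase reporter HEK293 cells/well; 24 h culture; cpds up to 57.5 uM final, PTC124 50 uM ctrl; 24 h, 37C; Dual-Glo FLuc reagent, 10 min RT; lum. Norm.: vehicle 0%, zero RLU -100%.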
For `CC(CNC(=O)c1ccc(CSc2nc3ccncc3n2Cc2ccc(F)cc2)cc1)c1ccccc1` (stereo not drawn), the Potency was “inactive”. In the case of `COc1cc(OC)c(OC)cc1/C=C/c1nc2cc3ccccc3cc2c(=O)n1-c1ccc(F)c(Cl)c1`, the Potency was “inactive”. With `CCN(c1ncnc2c1cnn2-c1cc(Cl)ccc1C)C1CCCCC1` the Potency was “inactive”. In the case of `Cc1cccc(CN2C(=O)N(c3ccc(C(C)C)cc3)S(=O)(=O)c3ccccc32)c1`, the Potency was “inactive”. For `Cc1cc(N2CCC(C)CC2)nc2ccc(NC(=O)CCC(=O)N3CCN(c4cccc(C(F)(F)F)c4)CC3)cc12`, the Potency was “inactive”. In the case of `Cc1cc(OCC(=O)N2CCC(c3nc4ccccc4s3)CC2)ccc1Cl`, the Potency was “inactive”. With `CCCCN1C(C(=O)c2ccccc2)=C(OC(=O)CC)c2ccccc2S1(=O)=O` the Potency was “inactive”. For `COc1ccccc1C(=O)Oc1c(Sc2ccccc2)c(C)nn1C(C)(C)C`, the Potency was “inactive”. In the case of `Cc1nc(-c2ccc(S(=O)(=O)Nc3ccc(C)c(N(C)C)c3)cc2)co1`, the Potency was “inactive”. For `CCCOc1cccc(NC(=O)c2c(-c3ccccc3Cl)noc2C)c1`, the Potency was “inactive”. In the case of `COc1ccccc1CCNC(=O)c1ccc(-c2nc(CSc3ccc(C)cc3)c(C)o2)cc1`, the Potency was “inactive”. In the case of `O=C(CN1C(=O)C2(SCC(=O)N2c2ccc(F)c(F)c2)c2ccccc21)Nc1cccc(Cl)c1` (stereo not drawn), the Potency was “inactive”. With `O=C(Nc1ccccc1)C1CCN(S(=O)(=O)c2ccc3[nH]c4c(c3c2)CCCCC4)CC1` the Potency was “inactive”. In the case of `CN(C)C(=O)COC(=O)Cc1ccc(OC(=O)c2ccc(N=C(N)N)cc2)cc1`, the Potency was “inactive”. With `CCCCC(=O)Nc1cccc(-c2nc3ccccc3s2)c1` the Potency was 3010 nM (active). With `COc1ccc(CNS(=O)(=O)c2ccc(N3CCCCS3(=O)=O)cc2)cc1` the Potency was “inactive”. For `Cc1oc(-c2cccc(Cl)c2)nc1CN1CCC(C(=O)NCCCN2CCN(c3ccc(F)cc3)CC2)CC1`, the Potency was “inactive”. With `Cc1cccc(N2CCN(C(=O)c3ccc(NC(=O)c4nsc5ccccc45)cc3)CC2C)c1` (stereo not drawn) the Potency was 338 nM (active). In the case of `Cc1ccc(Cn2c(=O)c3ccccc3n3c(-c4cccc(O)c4)nnc23)cc1`, the Potency was “inactive”. With `COc1ccc(S(=O)(=O)N2CCC(C(=O)Nc3ccc(Oc4ccccc4)cc3)CC2)cc1OC` the Potency was “inactive”. With `COc1ccc(C(=O)Oc2c(Sc3ccccc3)c(C)nn2-c2ccccc2)c(OC)c1` the Potency was “inactive”. With `COc1ccc(N2CCN(Cc3nc4c(c(=O)n(C)c(=O)n4C)n3C(C)C)CC2)cc1` the Potency was “inactive”. In the case of `COc1ccc(CCNC(=O)Cn2nc(C)c3c(C)n(-c4ccc(C)cc4)nc3c2=O)c(OC)c1`, the Potency was “inactive”. With `Cc1ccc(NCc2cccn2-c2nnc(N3CCC(C(=O)NCCC(C)C)CC3)s2)cc1` the Potency was “inactive”. In the case of `CCOc1ccc(CCNC(=O)c2ccc(CS(=O)(=O)Cc3ccccc3Cl)o2)cc1OCC`, the Potency was “inactive”. In the case of `COc1ccc(S(=O)(=O)NCCc2cc3ccc(C)c(C)c3[nH]c2=O)cc1`, the Potency was “inactive”. In the case of `O=S(=O)(Nc1ccc(F)c(C(F)(F)F)c1)c1ccc(N2CCCCS2(=O)=O)cc1`, the Potency was “inactive”. For `Cc1nc(C)c(-c2ccc(SCC(=O)Nc3ccc(F)c(F)c3)nn2)s1`, the Potency was “inactive”. With `CCOC(=O)c1cc(C)n(CC2CCC(C(=O)Nc3ccc(Cl)cc3)CC2)c1C` (stereo not drawn) the Potency was “inactive”. With `Cc1ccc(S(=O)(=O)N(CC(=O)NCCc2ccc(Cl)cc2)c2ccccc2C)cc1` the Potency was “inactive”. In the case of `CCOc1ccc(CN2CCc3nc(N4CCN(c5ccccn5)CC4)ncc3C2)cc1OC`, the Potency was “inactive”. For `CCC(=O)N1CCc2cc(S(=O)(=O)NCCC(=O)Nc3ccc(CC)cc3)ccc21`, the Potency was “inactive”. In the case of `CCN1C(=O)c2ccccc2Sc2ccc(NC(=O)Nc3ccccc3OC)cc21`, the Potency was “inactive”. For `C=Cc1ccc(Cn2c(C(=O)O)c(CNCc3ccccc3)c3ccc(C)cc32)cc1`, the Potency was “inactive”. For `CCOC(=O)C1CCC(CN(Cc2c(Cl)cccc2Cl)S(=O)(=O)c2ccc(Cl)cc2)CC1` (stereo not drawn), the Potency was “inactive”. With `COc1cc(C2CC(=O)c3c([nH]c(C(=O)OCc4ccc(C)cc4)c3C)C2)cc(OC)c1OC` (stereo not drawn) the Potency was “inactive”. With `COc1cc(CNc2ccc3[nH]c(=O)[nH]c3c2)cc(Br)c1OCc1ccc(F)cc1` the Potency was “inactive”. With `CCOC(=O)c1ccc(N2C(=O)c3[nH]nc(-c4ccc(OCC)cc4)c3C2c2cccs2)cc1` (stereo not drawn) the Potency was “inactive”.
